# Compound activity: PubChem, National Center for Advancing Translational Sciences (NCATS)
# KDM4E inh: blocks human JMJD2E demethylase activity | B2RXH2 | JMJD2E catalytic domain, FDH-coupled NADH fluorescence (FDH is formaldehyde dehydrogenase) | Potency, µM (doses to about 57.1 µM), for the others: at the highest dose activity change, negative = inhibition, usual class: inhibitors | hit rate 1.6% among 230,000 | AID 2147; active = well fitted inhibition curve with a large enough effect, not every such curve was filed as active; inconclusive = small, poorly fitted or top-dose-only effect, or another doubt; inactive = no such curve, though single readings can be large or run the other way;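 also: potency is read from the fitted curve at half-maximal effect; 0% = wells with enzyme and -100% = buffer wells without enzyme; nearly all actives have a fitted effect of over 50% in size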
# RGS12 GoLoco inh-1: RGS12 GoLoco-Gai1 interaction inhibition; P63096; Gai1:RGS12 GoLoco peptide FP, rhodamine, 10 min; Potency, µM (highest dose often 61.6 µM), for inactives: top-dose activity, negative = inhibition, actives largely listed as inhibitors; hit rate 0.44% among 230,000; AID 880; active = well fitted inhibition curve with a large enough effect, not every such curve was filed as active; inactive = no such curve, though single readings can be large or run the other way; also: potency is read from the fitted curve at half-maximal effect; % is scaled to controls: 0 for no effect and ±100 for the full control effect; nearly all actives have a fitted effect of over 30% in size
# Target sequence (P63096 whole entry, looked up): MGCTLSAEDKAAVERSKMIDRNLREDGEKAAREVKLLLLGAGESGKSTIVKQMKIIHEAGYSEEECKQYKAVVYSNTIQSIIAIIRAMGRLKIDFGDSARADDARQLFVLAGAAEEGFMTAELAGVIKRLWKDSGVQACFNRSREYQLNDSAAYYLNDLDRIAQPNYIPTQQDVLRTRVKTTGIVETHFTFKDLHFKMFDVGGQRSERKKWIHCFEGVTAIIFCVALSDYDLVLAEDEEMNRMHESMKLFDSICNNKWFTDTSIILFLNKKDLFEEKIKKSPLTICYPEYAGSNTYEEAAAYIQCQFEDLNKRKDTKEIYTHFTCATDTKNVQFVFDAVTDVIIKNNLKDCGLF
# Tau ThT inhib: blocks human tau fibril formation measured by thioflavin T; P10636; recombinant tau K18 P301L, heparin-induced fibrillization, ThT fluorescence; Potency, µM (doses to about 57.4 µM), inactives show at the top dose activity, negative = inhibition, usual class: inhibitors; hit rate 2.1% among 270,000; also: potency is read from the fitted curve at half-maximal effect; % is scaled to controls: 0 for no effect and ±100 for the full control effect; nearly all actives have a fitted effect of over 55% in size
# Target sequence (P10636 561-689 P618L limits assumed): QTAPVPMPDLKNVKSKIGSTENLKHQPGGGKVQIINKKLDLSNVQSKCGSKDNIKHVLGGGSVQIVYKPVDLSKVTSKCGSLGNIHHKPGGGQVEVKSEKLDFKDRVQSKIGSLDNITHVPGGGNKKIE
#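 Fibril formation assay: tau K18 P301L at 15 uM with trace Alexa 594 label, heparin inducer 20 uM, pH 7 sodium acetate buffer, 37 C for 6 hr; endpoint ThT signal.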
# Tau FP inhib: tau fibrillization inhibition (FP); P10636; K18 P301L tau heparin fibrillization, Alexa594 FP, 6 h; Potency, µM (doses to about 57.7 µM), for inactives: at the highest dose activity, negative = inhibition, actives largely listed as inhibitors; hit rate 0.39% among 280,000; AID 1468; also: potency is read from the fitted curve at half-maximal effect; % is scaled to controls: 0 for no effect and ±100 for the full control effect; nearly all actives have a fitted effect of over 55% in size
#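 K18 P301L tau (15 uM unlabeled/0.24 uM Alexa 594-labeled, final) + compound + heparin 20 uM final; 100 mM NaOAc pH 7; 6 hr 37 C; ThT 30 uM final added, 1 hr RT; FP ex 555/em 632 nm.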
# Tau fluor cs: counter-screen for tau fibril formation inhibitors | Potency, µM (top dose mostly 57.7 µM), inactives show at the top dose activity change, negative = decrease | hit rate 0.93% among 280,000 | tau K18 P301L Alexa594 fluorescence, heparin fibrillization | AID 1463; also: potency is read from the fitted curve at half-maximal effect; % is scaled to controls: 0 for no effect and ±100 for the full control effect; nearly all actives have a fitted effect of over 55% in size
#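 Human tau K18 P301L (15 uM unlabeled, 0.24 uM Alexa 594-labeled) in 100 mM sodium acetate pH 7 with 20 uM heparin, 6 hr at 37 C. ThT 30 uM added, 1 hr ambient; Alexa 594 FP and total fluorescence read at 555/632 nm.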
# RGS12 GoLoco inh-2: RGS12 (human) GoLoco motif inhibition, red FP; Gai1/rhodamine-RGS12 GoLoco peptide fluorescence polarization; Potency, µM (highest dose often 57.1 µM), without a hit: at the top dose activity, negative = inhibition, hits mostly inhibitors; shares compounds with RGS12 GoLoco inh-1; hit rate 50% among 110
# * hit, by the source's call; ? = inconclusive; nt = no result shown; ! = repeats disagree; [ ] = remark or other dose. Sampled rows, rich in hits. Any-hit rate of the full collection: about 3.4%. Unless noted, calls follow the shape of the dose curve; as a rule, active = well fitted curve in the direction sought with a large enough effect; inconclusive = small, poorly fitted or top-dose-only effect, or another doubt; inactive = no such curve, though single readings can be large; an effect the other way counts as inactive or inconclusive.
SMILES,KDM4E inh,RGS12 GoLoco inh-1,Tau ThT inhib,Tau FP inhib,Tau fluor cs,RGS12 GoLoco inh-2
CCOc1cccc(CNc2ccc(O)cc2)c1OCc1ccc(Cl)cc1,-28%,-22%,8.9µM*,13µM*,?,nt
Cc1nc2ccc(N=NC3=C(O)CC(C)(C)CC3=O)cc2s1,-18%,11%,?,6%,-16%,nt
CCC1OC23CCCCC2C(C#N)(C(=N)O3)C1(C#N)C#N (centres undefined),?,35µM*,?,?,-18%,nt
CC(C)Nc1nnc(SCC(=O)Nc2ccc3c(c2)C(=O)c2ccccc2C3=O)s1,3%,5%,10µM*,14%,13µM*[quencher],nt
Cc1cc(C)nc(SCC(=O)Nc2ccc(N3CCOCC3)cc2)n1,0%,5µM*,-9%,1%,-2%,4.5µM*
Cc1ccc2c(c1)S/C(=C/c1ccc[n+](C)c1)N2CCO,-16%,8.9µM*,?,-6%,-5%,nt
Cc1[nH]c2ccccc2c1C(=O)CNc1nccs1,-2%,-61%,2%,8%,6%,6.3µM*
Cc1ccccc1-n1c(SCC(=O)c2cc(C)n(C)c2C)nnc1-c1cccnc1,-7%,49%,-14%,5%,-12%,nt
CCOc1ccccc1C(=O)N1CC(=O)Nc2ccc(Cl)cc2C1c1ccccc1 (centres undefined),nt,nt,-10%,3%,-15%,nt
Cc1cc(N2CCN(C)CC2)nc2ccc(NC(=O)c3ccc(C(C)(C)C)cc3)cc12,nt,nt,?,13%,?,nt
Cc1cc(O)c(C=O)c2c1C(=O)Oc1c(C)c(O)c3c(c1O2)C(O)OC3=O (centres undefined),?,11%,7.9µM*,?,?,nt
CSc1c(C#N)c(N)nc2sc(C(=O)c3ccccc3)c(N)c12,-20%,3%,nt,-18%,?,nt
COc1ccc(NC2=C(c3ccc(OC)cc3)C(=O)c3ccccc32)cc1,-4%,11%,?,?,?,nt
CCCCCCCCCCCCCCCC[n+]1ccc(C(N)=O)cc1,-13%,3.2µM*,-18%,7%,8%,?
O=C(c1ccc(-c2cccc(Cl)c2Cl)o1)N1CCOCC1,0%,-5%,-5%,-7%,-1%,nt
CCc1ccc(CN2C(=O)c3ccccc3C2C(=O)NCCc2ccc(OC)c(OC)c2)cc1 (centres undefined),nt,nt,6%,5%,3%,nt
CCOc1ccc(C(=O)NCCc2csc(-c3ccc(C(F)(F)F)cc3)n2)cc1OCC,nt,nt,-4%,-1%,-11%,nt
Cc1ccc(NC(=O)NCC2CCN(Cc3cccc(Cl)c3)CC2)c(Cl)c1,5%,-6%,-5%,1%,-14%,nt
O=C(O)c1cc(NCc2cc(O)ccc2O)ccc1O,nt,6.3µM*,?,-4%,-26%,2µM*
CCOc1ccc(N(Cc2cc3cc(C)ccc3[nH]c2=O)C(=O)c2cccc(Cl)c2)cc1,nt,nt,-2%,1%,-3%,nt
O=C(NCc1ccc(Cl)cc1)C1CCN(S(=O)(=O)c2cc([N+](=O)[O-])ccc2Cl)CC1,-2%,-10%,-8%,11%,?,nt
Cc1ccc(C(=O)NCCSc2c(C)[nH]c3ccccc23)cc1[N+](=O)[O-],-6%,-11%,4%,-1%,-4%,nt
O=C1NCc2c1c1c3ccccc3[nH]c1c1[nH]c3ccccc3c21,nt,nt,nt,nt,nt,7%
O=C(O)c1ccc(COc2ccc(/C=N/NC(=O)c3cccs3)cc2)cc1,-7%,10µM*,?,-12%,-17%,?
Fc1ccc(CNc2cc(-c3ccccc3)nc3nncn23)cc1,nt,nt,2%,1%,-6%,nt
SMILES,KDM4E inh,RGS12 GoLoco inh-1,Tau ThT inhib,Tau FP inhib,Tau fluor cs,RGS12 GoLoco inh-2
CCn1c(SCC(=O)N2CCN(c3cccc(Cl)c3)CC2)nc2ccccc2c1=O,?,8%,?,-2%,-17%,8%
CCOC(=O)c1ccc(NC(=O)CSc2nccn2C)cc1,3%,10%,?,-5%,-18%,36%
CCOC(=O)C1CCCN(C(=O)Cn2sc3nc(C)cc(C)c3c2=O)C1 (centres undefined),?,18µM*,11µM*,25µM*,-28%,?
CC1=Nc2ccccc2/C1=C\c1nc(-c2ccc(F)cc2)oc1O,?,12%,7.1µM*,?,10µM*[quencher],nt
Nc1ccc2nc3c(=O)n(CCc4ccccc4)c(=O)[nH]c3nc2c1,1.8µM*,18µM*,nt,?,?,13µM*
Cc1cc(C)c(NC(=O)CCCn2c(C)c3cnn(-c4ccccc4)c(=O)c3c2C)c(C)c1,nt,nt,-18%,7%,-4%,nt
